Calls of active or inactive are those of the source. The call rests on the fitted dose curve; in most records, active means well fitted activation curve with a large enough effect; inactive means flat fitted curve, though single readings scatter.
target: Pyruvate kinase PKM (Homo sapiens) (UniProt P14618); test: qHTS for Activators of Human Muscle Isoform Pyruvate Kinase: Extended Characterization Using A Lactate Dehydrogenase (LDH) Assay; settings: purified hPK-M2, LDH-coupled NADH fluorescence kinetic
From the text: Human pyruvate kinase muscle 2 (hPK-M2)enzyme was supplied as a highly purified (>95% pure) preparation from Harvard Medical School and a secondary assay was used to evaluate compounds. This assay couples the formation of pyruvate from hPK-M2 using lactate dehydrogenase (LDH) and NADH. The depletion of NADH is followed in a fluorescent-based kinetic assay that follows the formation of pyruvate to lactate, as catalyzed LDH (described by Hannaert et al., 2002)1 Pyruvate kinase substrates, PEP and ADP, were present in the assay at 0.1 mM and 4 mM respectively. In this kinetic assay initial rates were determined by following the fluorescence of NADH depletion. NIH Chemical Genomics Center [NCGC] NIH Molecular Libraries Probe Centers Network [MLPCN] MLPCN Grant: MH085679 Assay Submitter (PI): Matthew G. Vander Heiden, Harvard Medical School
Three uL of substrate mix (final concentration, 50 mM Tris-Cl pH 8.0, 200 mM KCl, 15 mM MgCl2, 0.1 mM PEP, 4.0 mM ADP, and 0.2 mM NADH) was dispensed into black-solid 1536 well plates. 23 nL of compounds were delivered by a pin tool and 1 uL of enzyme mix (final concentrations, 10 nM hPK-M2 and 1 uM of LDH) was added. Plates were immediately placed in ViewLux (Perkin Elmer) and NADH fluorescence was determined at 30 second exposure intervals for between 3 and 6 minutes. Data were normalized to the uninhibited and EC100 activation using known activators such as fructose-bis-phosphate.

Pyruvate kinase PKM (Homo sapiens), sequence (P14618 whole entry, looked up, canonical isoform): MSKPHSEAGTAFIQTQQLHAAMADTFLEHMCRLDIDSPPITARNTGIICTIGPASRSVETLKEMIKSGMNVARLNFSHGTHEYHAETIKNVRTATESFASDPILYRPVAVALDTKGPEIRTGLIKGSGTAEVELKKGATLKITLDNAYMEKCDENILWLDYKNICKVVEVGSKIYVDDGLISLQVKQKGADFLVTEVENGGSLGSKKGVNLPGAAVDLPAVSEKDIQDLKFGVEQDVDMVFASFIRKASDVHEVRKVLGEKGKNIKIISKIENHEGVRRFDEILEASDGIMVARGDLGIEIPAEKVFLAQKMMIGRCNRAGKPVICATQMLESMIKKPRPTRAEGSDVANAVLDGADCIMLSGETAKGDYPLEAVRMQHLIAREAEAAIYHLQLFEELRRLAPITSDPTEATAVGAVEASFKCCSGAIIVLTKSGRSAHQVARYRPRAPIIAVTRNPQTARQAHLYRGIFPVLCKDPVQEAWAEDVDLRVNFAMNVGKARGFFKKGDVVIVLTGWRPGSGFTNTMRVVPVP

Potency, active:
Cc1cc2c(s1)c1cnn(Cc3cc(F)c(F)cc3F)c(=O)c1n2C 398 nM
COc1cccc(Cn2ncc3c4sc(S(C)=O)cc4n(C)c3c2=O)c1 (stereo not given) 146 nM
Cc1cc2c(s1)c1cnn(Cc3c(Cl)ccc(C)c3F)c(=O)c1n2C 562 nM
Cc1cc2c(s1)c1cnn(Cc3cc(F)ccc3F)c(=O)c1n2C 447 nM
Cc1cc2c(s1)c1cnn(Cc3ccc(F)cc3F)c(=O)c1n2C 224 nM

— PubChem BioAssay AID602377 (National Center for Advancing Translational Sciences (NCATS), 2012)
